# In PubChem BioAssay (Tox21):
# Values joined by “and” are separate entries in the source; they are usually repeats but may differ in a detail not shown here. Equal values may be shown once. Results filed as inconclusive are left out. Entries that show only a call come without a potency. The source holds several records for some structures; these can differ, active in one and inactive in another. Active and inactive are the calls of the source. Unless noted, the call rests on the fitted dose curve; in most records, active means well fitted curve in the direction sought with a large enough effect in the repeat runs; inconclusive means weak or mixed curves; inactive means no such curve, though single readings can be large; an effect the other way counts as inactive or inconclusive.
# Experiments:
# [1] = qHTS assay to identify aromatase inhibitors - cell viability counter screen (AID 743084);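 further: cells stimulated with testosterone during compound exposure; nearly all actives have a fitted effect of over 55% in size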; further: potency means the concentration at half of the fitted maximal effect
# [2] = molecular target: Aryl hydrocarbon receptor (Homo sapiens) (UniProt P35869); experiment: qHTS assay to identify small molecule that activate the aryl hydrocarbon receptor (AhR) signaling pathway (AID 743085); further: nearly all actives have a fitted effect of over 15% in size; further: potency means the concentration at half of the fitted maximal effect;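 on activation: HG2L7.5c1 human HepG2 liver cells with stably integrated DRE-driven firefly reporter; series mostly up to about 70 µM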
# How it was run: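 Reporter assay in engineered HepG2 line HG2L7.5c1, whose plasmid carries twenty dioxin responsive elements upstream of firefly luciferase. Treatment lasted 24 h at 37C; ONE-Glo luminescence gauged induction.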
# [3] = qHTS assay to identify small molecule that activate the aryl hydrocarbon receptor (AhR) signaling pathway - cell viability counter screen (AID 743086); further: nearly all actives have a fitted effect of over 45% in size; further: potency means the concentration at half of the fitted maximal effect;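 on viability change, negative = cytotoxic: HepG2 liver cells carrying the AhR DRE luciferase reporter; series mostly up to about 70 µM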
# How it was run: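 HepG2-AhR-luc (HG2L7.5c1) cells, 4000/well, were preincubated 5 h at 37C, exposed to compound in qHTS format for 24 hr at 37C, then given CellTiter-Fluor for 30 min; viability was read as fluorescence in the reporter wells.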
# [4] = molecular target: Peroxisome proliferator-activated receptor gamma (Homo sapiens) (UniProt P37231); experiment: qHTS assay to identify small molecule agonists of the peroxisome proliferator-activated receptor gamma (PPARg) signaling pathway (AID 743094; active means well fitted activation curve with a large enough effect in the signal ratio in the repeat runs, not every such curve was filed as active; the % refers to the signal ratio)
# How it was run: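 HEK293H PPARg-bla cells, 5 h settle at 37C/5% CO2; compound (DMSO) 17 h, 37C; B/G FRET substrate 1 h RT; fluorescence intensity read-out. qHTS format.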
# [5] = qHTS assay for small molecule agonists of the antioxidant response element (ARE) signaling pathway - cell viability counter screen (AID 743203; calls by dose curve; further: nearly all actives have a fitted effect of over 55% in size; further: potency means the concentration at half of the fitted maximal effect)
# How it was run: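 Luminescence read-out (CellTiter-Glo, 30 min at room temperature) measured cell viability in the same wells as the ARE beta-lactamase reporter. HepG2 ARE-bla cells were treated with compounds for 16 hrs at 37C/5% CO2.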
# [6] = qHTS assay for small molecule activators of the heat shock response signaling pathway - cell viability counter screen (AID 743209); further: nearly all actives have a fitted effect of over 50% in size; further: potency means the concentration at half of the fitted maximal effect
# How it was run: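 HSE-bla HeLa; 1500 cells/well; overnight 37 C, 5% CO2; compound 5 h 37 C; LiveBLAzer B/G substrate 2.5 h RT; CellTiter-Glo 30 min RT; luminescence.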
# [7] = qHTS assay for small molecule activators of the heat shock response signaling pathway (AID 743210; active means well fitted activation curve with a large enough effect in the signal ratio in the repeat runs, with a control signal flat, not every such curve was filed as active; the % refers to the signal ratio; further: series mostly up to about 63 µM)
# How it was run: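 Heat shock element–beta-lactamase HeLa reporter cells; qHTS with compounds for 5 h at 37 C; detection by FRET substrate fluorescence after 2.5 h at RT.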
# [8] = qHTS assay to identify small molecule antagonists of the peroxisome proliferator-activated receptor gamma (PPARg) signaling pathway - cell viability counter screen (AID 743194); settings: Potency: co-treated with 50 nM rosiglitazone unless noted; further: nearly all actives have a fitted effect of over 55% in size; further: potency means the concentration at half of the fitted maximal effect
# How it was run: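 PPARg-UAS-bla HEK293H cells were plated, rested 5 h at 37 C, then treated with compounds plus rosiglitazone (50 nM final) for 17 h at 37 C; viability was then read by CellTiter-Glo luminescence after 30 min at room temperature.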
# [9] = qHTS assay for small molecule agonists of the antioxidant response element (ARE) signaling pathway (AID 743202; active means well fitted activation curve with a large enough effect in the signal ratio in the repeat runs, not every such curve was filed as active; the % refers to the signal ratio; further: potency means the concentration at half of the fitted maximal effect)
# How it was run: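 Following a 16 h, 37 C exposure of reporter HepG2 cells (ARE-driven beta-lactamase, 2,000 cells/well) to compounds, FRET substrate was applied for 2 h at room temperature and fluorescence intensity recorded.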
# [10] = molecular target: Peroxisome proliferator-activated receptor gamma (Homo sapiens) (UniProt P37231); experiment: qHTS assay to identify small molecule antagonists of the peroxisome proliferator-activated receptor gamma (PPARg) signaling pathway (AID 743191; calls by dose curve; further: series mostly up to about 63 µM; nearly all actives have a fitted effect of over 30% in size)
# How it was run: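 GeneBLAzer PPARg UAS-bla HEK293H cells carrying a UAS-driven beta-lactamase reporter were plated at 3000 cells/well, preincubated 5 h at 37C, then given compound for 17 h at 37C; LiveBLAzer B/G FRET substrate was read after 1 h at room temperature.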
# Sequence of Peroxisome proliferator-activated receptor gamma (Homo sapiens) (P37231 whole entry, looked up): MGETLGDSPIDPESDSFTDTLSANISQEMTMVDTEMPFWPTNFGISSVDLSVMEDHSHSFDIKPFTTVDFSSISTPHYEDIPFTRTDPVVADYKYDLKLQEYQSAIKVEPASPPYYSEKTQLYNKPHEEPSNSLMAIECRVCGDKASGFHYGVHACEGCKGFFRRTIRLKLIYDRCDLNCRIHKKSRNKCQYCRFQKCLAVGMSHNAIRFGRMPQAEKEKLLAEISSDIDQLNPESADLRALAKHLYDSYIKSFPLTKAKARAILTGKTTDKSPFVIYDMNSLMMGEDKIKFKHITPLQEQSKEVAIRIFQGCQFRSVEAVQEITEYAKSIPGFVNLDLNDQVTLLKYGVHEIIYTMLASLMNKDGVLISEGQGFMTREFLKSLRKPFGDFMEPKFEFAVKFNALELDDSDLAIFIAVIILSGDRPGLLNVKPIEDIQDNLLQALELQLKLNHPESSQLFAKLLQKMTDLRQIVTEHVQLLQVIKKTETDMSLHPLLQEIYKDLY
# Sequence of Aryl hydrocarbon receptor (Homo sapiens) (P35869 whole entry, looked up): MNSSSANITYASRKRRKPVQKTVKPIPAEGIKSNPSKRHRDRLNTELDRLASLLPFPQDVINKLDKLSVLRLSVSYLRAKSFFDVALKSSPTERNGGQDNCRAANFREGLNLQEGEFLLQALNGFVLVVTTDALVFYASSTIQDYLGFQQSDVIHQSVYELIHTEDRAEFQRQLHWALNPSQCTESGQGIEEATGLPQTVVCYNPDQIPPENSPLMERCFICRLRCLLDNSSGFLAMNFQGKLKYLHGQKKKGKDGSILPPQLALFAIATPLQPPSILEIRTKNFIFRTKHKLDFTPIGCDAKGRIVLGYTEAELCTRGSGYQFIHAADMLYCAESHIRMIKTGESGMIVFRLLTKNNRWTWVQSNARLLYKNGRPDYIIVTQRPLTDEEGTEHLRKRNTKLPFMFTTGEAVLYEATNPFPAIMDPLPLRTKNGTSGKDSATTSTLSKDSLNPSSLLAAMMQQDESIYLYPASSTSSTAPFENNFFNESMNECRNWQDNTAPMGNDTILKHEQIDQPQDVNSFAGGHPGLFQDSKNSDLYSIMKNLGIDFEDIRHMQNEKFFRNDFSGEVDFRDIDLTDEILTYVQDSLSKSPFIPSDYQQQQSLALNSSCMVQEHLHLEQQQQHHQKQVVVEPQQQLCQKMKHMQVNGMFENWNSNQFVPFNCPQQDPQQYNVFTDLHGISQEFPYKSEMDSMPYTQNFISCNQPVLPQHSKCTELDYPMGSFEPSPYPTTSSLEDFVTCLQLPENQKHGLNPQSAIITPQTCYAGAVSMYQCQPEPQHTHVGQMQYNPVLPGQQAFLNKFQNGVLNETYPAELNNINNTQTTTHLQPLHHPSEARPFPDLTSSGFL
compound,measurement,setting,value
CC(C)c1c(CN(C)C(C)Cc2ccccc2)n(C)n(-c2ccccc2)c1=O (stereo unspecified),Potency,[1],inactive
same,Potency,[2],inactive
same,Potency,[3],inactive
same,Potency,[4],inactive
same,Potency,[5],inactive
same,Potency,[6],inactive
same,Potency,[7],inactive
C[N+]1(C)[C@@H]2CC[C@H]1CC(OC(=O)C(CO)c1ccccc1)C2 (stereo partly specified),Potency,[1],inactive
same,Potency,[2],inactive
same,Potency,[3],inactive
same,Potency,[4],inactive
same,Potency,[8],inactive
same,Potency,[5],inactive
same,Potency,[6],inactive
same,Potency,[7],inactive
CC1CN1 (stereo unspecified),Potency,[1],inactive
same,Potency,[2],inactive
same,Potency,[3],inactive
same,Potency,[4],inactive
same,Potency,[8],inactive
same,Potency,[9],inactive
same,Potency,[5],inactive
same,Potency,[6],inactive
same,Potency,[7],inactive
CNC(=O)CSP(=O)(OC)OC,Potency,[1],inactive
same,Potency,[2],inactive
same,Potency,[3],inactive
same,Potency,[4],inactive
same,Potency,[8],inactive
same,Potency,[5],inactive
same,Potency,[6],inactive
same,Potency,[7],inactive
CCOP(=S)(OCC)Oc1cc(C)nc(N(CC)CC)n1,Potency,[1],inactive
same,Potency,[2],2.73 µM (active)
same,Potency,[3],inactive
same,Potency,[4],inactive
same,Potency,[5],inactive
same,Potency,[6],inactive
same,Potency,[7],inactive
Oc1ccc(Cl)c(Cl)c1,Potency,[1],inactive
same,Potency,[2],inactive
same,Potency,[3],inactive
same,Potency,[4],inactive
same,Potency,[5],inactive
same,Potency,[6],inactive
same,Potency,[7],inactive
Oc1cccc(Cl)c1Cl,Potency,[1],inactive
same,Potency,[2],inactive
same,Potency,[3],inactive
same,Potency,[4],inactive
same,Potency,[9],inactive
same,Potency,[5],inactive
same,Potency,[6],inactive
same,Potency,[7],inactive
C=Cc1cccc(CCl)c1,Potency,[1],inactive
same,Potency,[2],inactive
same,Potency,[3],inactive
same,Potency,[8],inactive
same,Potency,[9],55.9 µM (active)
same,Potency,[5],inactive
same,Potency,[6],inactive
same,Potency,[7],inactive
CC(C)C(Nc1ccc(C(F)(F)F)cc1Cl)C(=O)OC(C#N)c1cccc(Oc2ccccc2)c1 (stereo unspecified),Potency,[1],inactive
same,Potency,[2],inactive
same,Potency,[3],inactive
same,Potency,[5],inactive
same,Potency,[6],inactive
CN(C)CCc1c[nH]c2ccccc12,Potency,[1],inactive
same,Potency,[2],inactive
same,Potency,[3],inactive
same,Potency,[9],inactive
same,Potency,[5],inactive
O=[N+]([O-])[O-].[Tl+],Potency,[1],inactive
same,Potency,[2],inactive
same,Potency,[3],inactive
same,Potency,[8],inactive
same,Potency,[6],inactive
CC1(C)C(C=C(Cl)Cl)C1C(=O)OC(C#N)c1ccc(F)c(Oc2ccccc2)c1 (stereo unspecified),Potency,[1],inactive
same,Potency,[2],inactive
same,Potency,[3],inactive
same,Potency,[10],inactive
same,Potency,[9],inactive
same,Potency,[5],inactive
same,Potency,[6],inactive
CC(=O)[O-].CC(=O)[O-].CC(=O)[O-].[Sb+3],"activity change, negative = cytotoxicity",[1],6.01% [at 8.47 µM] (inactive)
same,activation,[2],0.374% [at 8.47 µM] (inactive)
same,"viability change, negative = cytotoxic",[3],5.29% [at 8.47 µM] (inactive)
same,"activity change, negative = cytotoxicity",[8],"-5.68% [at 5.95 µM, co-treated with 50 nM rosiglitazone] (inactive)"
same,activation,[9],-8.79% [at 8.36 µM] (inactive)
same,"viability change, negative = cytotoxic",[5],-9.94% [at 8.36 µM] (inactive)
same,"activity change, negative = cytotoxicity",[6],4.7% [at 5.95 µM] (inactive)
CCCCCCCCCCCCCCn1cc[n+](C)c1,Potency,[1],8.65 µM (active) and 38.1 µM (active)
same,Potency,[2],inactive
same,Potency,[3],34.4 µM (active)
same,Potency,[8],9.79 µM [setting not given] (active) and inactive
same,Potency,[5],24.4 µM (active) and 30.3 µM (active) and inactive
same,Potency,[6],19.5 µM (active) and 21.6 µM (active) and inactive
Cc1cc2c3c(c1)C(c1ccccc1)=N[C@@H](NC(=O)c1ccncc1)C(=O)N3CC2,Potency,[1],inactive
same,Potency,[2],inactive
same,Potency,[3],inactive
same,Potency,[8],inactive
same,Potency,[9],inactive
same,Potency,[5],inactive
same,Potency,[6],inactive
same,Potency,[7],inactive
N#CC(C#N)=NNc1cccc(Cl)c1,Potency,[1],9.69 µM (active)
same,Potency,[2],inactive
same,Potency,[3],15.4 µM (active)
same,Potency,[8],490 nM (active)
same,Potency,[5],27.3 µM (active)
O=C(N[C@@H]1N=C(c2ccccc2F)c2cccc3c2N(CC3)C1=O)c1cc2ccccc2[nH]1,Potency,[1],inactive
same,Potency,[2],0.0668 µM (active)
same,Potency,[3],inactive
same,Potency,[5],inactive
same,Potency,[6],inactive
CCCCn1cc[n+](C)c1 (tested in a mixture with another compound),Potency,[1],inactive
same,Potency,[2],inactive
same,Potency,[3],inactive
same,Potency,[8],inactive
same,Potency,[5],inactive
same,Potency,[6],inactive
O.O.O.O.O.O.O.O=S(=O)([O-])[O-].[Co+2],Potency,[1],inactive
same,Potency,[2],inactive
same,Potency,[3],inactive
same,Potency,[5],inactive
same,Potency,[6],inactive
O=C(O)[C@H](O)[C@@H](O)C(=O)O,Potency,[1],inactive
same,Potency,[2],inactive
same,Potency,[3],inactive
same,Potency,[8],inactive
same,Potency,[9],inactive
same,Potency,[5],inactive
same,Potency,[6],inactive
CCOP(=S)(OCC)SC(CCl)N1C(=O)c2ccccc2C1=O (stereo unspecified),Potency,[1],inactive
same,Potency,[2],inactive
same,Potency,[3],inactive
same,Potency,[8],inactive
same,Potency,[9],9.69 µM (active)
same,Potency,[6],inactive
COC(=O)c1ccccc1S(=O)(=O)NC(=O)Nc1nc(C)nc(OC)n1,Potency,[1],inactive
same,Potency,[2],inactive
same,Potency,[3],inactive
same,Potency,[8],inactive
same,Potency,[9],inactive
same,Potency,[5],inactive
same,Potency,[6],inactive
same,Potency,[7],inactive
[Cl][Hg][c]1ccccc1,Potency,[1],1.93 µM (active)
same,Potency,[2],inactive
same,Potency,[3],5.45 µM (active)
same,Potency,[5],1.72 µM (active)
same,Potency,[6],3.09 µM (active)
Cc1ccc2cc3c(ccc4ccccc43)c3c2c1CC3,Potency,[1],inactive
same,Potency,[2],0.487 µM (active)
same,Potency,[3],inactive
same,Potency,[9],1.22 µM (active)
same,Potency,[5],inactive
same,Potency,[6],inactive
CC1(C)[C@H](/C=C2\CCSC2=O)[C@@H]1C(=O)OCc1coc(Cc2ccccc2)c1,Potency,[1],inactive
same,Potency,[2],inactive
same,Potency,[3],inactive
same,Potency,[8],inactive
same,Potency,[6],inactive
CC[C@H](C)[C@H]1O[C@]2(C=C[C@@H]1C)C[C@@H]1C[C@@H](C/C=C(\C)[C@@H](O[C@H]3C[C@H](OC)[C@@H](O[C@H]4C[C@H](OC)[C@@H](NC)[C@H](C)O4)[C@H](C)O3)[C@@H](C)/C=C/C=C3\CO[C@@H]4[C@H](O)C(C)=C[C@@H](C(=O)O1)[C@]34O)O2,Potency,[1],9.69 µM (active)
same,Potency,[2],inactive
same,Potency,[3],4.33 µM (active)
same,Potency,[8],2450 nM (active)
same,Potency,[5],4.33 µM (active)
same,Potency,[6],13.8 µM (active)
CCCCn1cc[n+](C)c1.[Cl][Fe-]([Cl])([Cl])[Cl],Potency,[1],inactive
same,Potency,[2],inactive
same,Potency,[3],inactive
same,Potency,[5],inactive
same,Potency,[6],inactive
Clc1ccc(C2(Cn3cncn3)OCCO2)c(Cl)c1,Potency,[1],inactive
same,Potency,[2],inactive
same,Potency,[3],inactive
same,Potency,[8],inactive
same,Potency,[5],inactive
same,Potency,[6],inactive
same,Potency,[7],inactive
C=C(C)C(=O)[O][Sn]([CH2]CCC)([CH2]CCC)[CH2]CCC,Potency,[1],2.73 µM (active)
same,Potency,[2],inactive
same,Potency,[3],2.73 µM (active)
same,Potency,[5],0.433 µM (active)
same,Potency,[6],1.1 µM (active)
C[C@]12C/C(=C/O)C(=O)C[C@@H]1CC[C@@H]1[C@@H]2CC[C@@]2(C)[C@H]1CC[C@]2(C)O,Potency,[1],inactive
same,Potency,[2],inactive
same,Potency,[3],inactive
same,Potency,[8],inactive
same,Potency,[9],5.96 µM (active)
same,Potency,[5],inactive
same,Potency,[6],inactive
CCCCCCC[CH2][Sn]([Cl])([Cl])[CH2]CCCCCCC,Potency,[1],inactive
same,Potency,[2],21.7 µM (active)
same,Potency,[3],inactive
same,Potency,[8],48900 nM (active)
same,Potency,[9],0.863 µM (active)
same,Potency,[5],54.4 µM (active)
same,Potency,[6],30.9 µM (active)
CC(=O)[O][Pb]([c]1ccccc1)([c]1ccccc1)[c]1ccccc1,Potency,[1],0.193 µM (active)
same,Potency,[2],inactive
same,Potency,[3],3.86 µM (active)
same,Potency,[8],110 nM (active)
same,Potency,[5],0.172 µM (active)
same,Potency,[6],9.77 µM (active)
